Laboratory results reported in PubChem BioAssay (NCI).
Values joined by “and” are separate entries in the source; they are usually repeats but may differ in a detail not shown here. Identical values can stand only once. Compounds without any hit were thinned out: in the full panel of roughly 83,000, 20% have a hit.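 The endpoint reported here, percent growth, reads 100 for growth as untreated, 0 for no net growth and -100 for all cells dead.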 Active and inactive are the calls of the source. How the source made its calls: active means growth percent below 10; inactive means the rest.

Assays:
Experiment in all cases: NCI-60 one-dose screen, 48 h (100 = growth as untreated, 0 = no growth, -100 = all killed)
[1] = tested on: SK-MEL-2 melanoma
[2] = tested on: EKVX NSCLC
[3] = tested on: SN12C renal
[4] = tested on: UO-31 renal
[5] = tested on: TK-10 renal
[6] = tested on: ACHN renal; details: 10 µM unless noted
[7] = tested on: CAKI-1 renal; details: 10 µM unless noted
[8] = tested on: A498 renal
[9] = tested on: CCRF-CEM leukemia
[10] = tested on: MOLT-4 leukemia
[11] = tested on: SR leukemia; details: 10 µM unless noted
[12] = tested on: RPMI-8226 leukemia
[13] = tested on: OVCAR-8 ovarian
[14] = tested on: OVCAR-5 ovarian
[15] = tested on: OVCAR-4 ovarian
[16] = tested on: SK-OV-3 ovarian
[17] = tested on: IGROV1 ovarian
[18] = tested on: OVCAR-3 ovarian
[19] = tested on: HS 578T breast
[20] = tested on: NCI/ADR-RES ovarian

Measured: growth

c1ccc(NCc2ccc3c(c2)OCO3)cc1
inactive: [1]; 10 µM unless noted 106% and 105% | [2]; 10 µM unless noted 107% | [3]; 10 µM unless noted 105% and 100% | [4]; 10 µM unless noted 78.7% and 83% | [5]; 10 µM unless noted 102% and 99.7% | [6] 109% and 97.4% | [7] 96.8% and 101% | [8]; 10 µM unless noted 101% and 86.9% | [9]; 10 µM unless noted 101% and 92.3% | [10]; 10 µM unless noted 95.7% and 97.2% | [11] 92.5% and 92.2% | [12]; 10 µM unless noted 99.6% and 93.7% | [13]; 10 µM unless noted 98.1% | [14]; 10 µM unless noted 110% and 98% | [15]; 10 µM unless noted 106% and 108% | [16]; 10 µM unless noted 92.4% and 99.3% | [17]; 10 µM unless noted 118% and 102% | [18]; 10 µM unless noted 103% and 105% | [19]; 10 µM unless noted 109% and 104% | [20]; 10 µM unless noted 106% and 105%

C1CCCCNCCC1
inactive: [1]; 10 µM unless noted 115% | [2]; 10 µM unless noted 99.8% | [3]; 10 µM unless noted 108% | [4]; 10 µM unless noted 92.5% | [5]; 10 µM unless noted 125% | [6] 117% | [7] 90.2% | [8]; 10 µM unless noted 113% | [9]; 10 µM unless noted 104% | [10]; 10 µM unless noted 110% | [11] 110% | [12]; 10 µM unless noted 99.5% | [13]; 10 µM unless noted 110% | [14]; 10 µM unless noted 106% | [15]; 10 µM unless noted 109% | [16]; 10 µM unless noted 117% | [17]; 10 µM unless noted 140% | [18]; 10 µM unless noted 112% | [19]; 10 µM unless noted 110% | [20]; 10 µM unless noted 127%

CC#C[C@]1(O)CC[C@H]2[C@@H]3CCC4=CC(=O)CCC4=C3[C@@H](c3ccc4c(c3)OCO4)C[C@@]21C
active: [1]; 100 µM -50.8% | [2]; 100 µM -10.7% | [3]; 100 µM -16.1% | [4]; 100 µM -42.4% | [5]; 100 µM -25.2% | [8]; 100 µM -59.7% | [9]; 100 µM -11.2% | [10]; 100 µM -7.79% | [12]; 100 µM -35% | [13]; 100 µM -13.6% | [15]; 100 µM 8.93% | [16]; 100 µM -5.43% | [17]; 100 µM 2.61% | [18]; 100 µM -40.2% | [19]; 100 µM 0.161% | [20]; 100 µM -15.3%
inactive: [1]; 10 µM 71.1% | [2]; 10 µM 72.4% | [3]; 10 µM 91.2% | [4]; 10 µM 66.1% | [5]; 10 µM 69.9% | [6] 80.4% | [8]; 10 µM 63% | [9]; 10 µM 89.9% | [10]; 10 µM 69.2% | [12]; 10 µM 69.6% | [13]; 10 µM 81.6% | [14]; 10 µM 109% | [14]; 100 µM 14.3% | [15]; 10 µM 80.9% | [16]; 10 µM 87.8% | [17]; 10 µM 86.1% | [18]; 10 µM 78% | [19]; 10 µM 79% | [20]; 10 µM 76.7%

Cc1ccc2nc3c(nc2c1)-c1cccc2cccc-3c12
inactive: [1]; 10 µM unless noted 107% | [2]; 10 µM unless noted 71.4% | [3]; 10 µM unless noted 81.2% | [4]; 10 µM unless noted 63.1% | [5]; 10 µM unless noted 83.5% | [6] 68.6% | [7] 79.1% | [8]; 10 µM unless noted 83.1% | [9]; 10 µM unless noted 85.7% | [10]; 10 µM unless noted 80.1% | [11] 64.9% | [12]; 10 µM unless noted 89.9% | [13]; 10 µM unless noted 69.6% | [14]; 10 µM unless noted 94.6% | [15]; 10 µM unless noted 92% | [16]; 10 µM unless noted 112% | [17]; 10 µM unless noted 63.9% | [18]; 10 µM unless noted 88.1% | [19]; 10 µM unless noted 92.9% | [20]; 10 µM unless noted 86.1%

NC(=S)N/N=C(\c1ccc(Br)cc1)C1CC1
inactive: [1]; 10 µM unless noted 92.8% | [2]; 10 µM unless noted 58% and 68.4% | [3]; 10 µM unless noted 89.5% | [4]; 10 µM unless noted 61.4% and 56.8% | [5]; 10 µM unless noted 119% | [6] 95.7% and 93% | [7] 83.7% and 81.4% | [8]; 10 µM unless noted 99.5% | [9]; 10 µM unless noted 52.5% and 55.6% | [10]; 10 µM unless noted 38% and 45.2% | [11] 87.6% | [12]; 10 µM unless noted 71.3% and 60.9% | [13]; 10 µM unless noted 83% | [14]; 10 µM unless noted 110% and 97.1% | [15]; 10 µM unless noted 74.4% | [16]; 10 µM unless noted 105% and 97% | [17]; 10 µM unless noted 18.1% and 42.3% | [18]; 10 µM unless noted 38.3% and 37.1% | [19]; 10 µM unless noted 96.1% and 98% | [20]; 10 µM unless noted 74.2% and 57.5%

O=C(CN1CCOCC1)N1CCOCC1
inactive: [1]; 10 µM unless noted 109% | [2]; 10 µM unless noted 117% and 84% | [3]; 10 µM unless noted 95.9% and 97.7% | [4]; 10 µM unless noted 68% and 80% | [5]; 10 µM unless noted 96.8% and 104% | [6] 108% and 98.9% | [7] 105% and 88.3% | [8]; 10 µM unless noted 108% | [9]; 10 µM unless noted 106% | [10]; 10 µM unless noted 97.9% and 103% | [11] 94.5% and 97.8% | [12]; 10 µM unless noted 96.3% and 106% | [13]; 10 µM unless noted 109% and 104% | [14]; 10 µM unless noted 115% and 91.5% | [15]; 10 µM unless noted 113% and 114% | [16]; 10 µM unless noted 110% and 96.3% | [17]; 10 µM unless noted 117% and 115% | [18]; 10 µM unless noted 115% and 128% | [19]; 10 µM unless noted 111% and 106% | [20]; 10 µM unless noted 107% and 114%

CCN(CC)C(=S)SSC(=S)N(CC)CC
3.32% (active) and 89% (inactive): [11]
inactive: [1]; 10 µM unless noted 103% | [2]; 10 µM unless noted 89.1% and 113% | [3]; 10 µM unless noted 78.9% and 106% | [4]; 10 µM unless noted 63.3% and 90.7% | [5]; 10 µM unless noted 96.9% | [6] 71.1% and 101% | [7] 76.4% and 87.5% | [8]; 10 µM unless noted 83.7% and 111% | [9]; 10 µM unless noted 16.9% and 102% | [10]; 10 µM unless noted 46% and 93.2% | [12]; 10 µM unless noted 45.4% and 110% | [13]; 10 µM unless noted 65.8% and 89.4% | [14]; 10 µM unless noted 86% and 100% | [15]; 10 µM unless noted 76.6% and 94.6% | [16]; 10 µM unless noted 98.7% and 102% | [17]; 10 µM unless noted 77.5% and 113% | [18]; 10 µM unless noted 68.3% and 108% | [19]; 10 µM unless noted 111% | [20]; 10 µM unless noted 84.1% and 106%

O=C(N/N=C/c1ccc2c(c1)OCO2)c1ccncc1
inactive: [1]; 10 µM unless noted 110% and 108% | [2]; 10 µM unless noted 104% and 101% | [3]; 10 µM unless noted 94.4% and 98.4% | [4]; 10 µM unless noted 82.8% and 79.4% | [5]; 10 µM unless noted 91.2% and 111% | [6] 107% and 103% | [7] 97.2% and 97.5% | [8]; 10 µM unless noted 98% and 94% | [9]; 10 µM unless noted 113% and 101% | [10]; 10 µM unless noted 133% | [11] 113% and 134% | [12]; 10 µM unless noted 111% and 103% | [13]; 10 µM unless noted 100% and 109% | [14]; 10 µM unless noted 98.7% and 113% | [15]; 10 µM unless noted 103% and 98.7% | [16]; 10 µM unless noted 101% and 104% | [17]; 10 µM unless noted 88.7% and 86.6% | [18]; 10 µM unless noted 106% and 96.5% | [19]; 10 µM unless noted 103% and 102% | [20]; 10 µM unless noted 101% and 106%

Nc1ncnc2c1ncn2C1CC(O)C(CO)O1 (stereo not given)
inactive: [1]; 10 µM unless noted 37.6% and 100% | [2]; 10 µM unless noted 100% and 118% | [3]; 10 µM unless noted 105% and 104% | [4]; 10 µM unless noted 89% and 88.8% | [5]; 10 µM unless noted 113% and 109% | [6] 110% and 120% | [7] 103% and 100% | [8]; 10 µM unless noted 105% and 98.5% | [9]; 10 µM unless noted 114% and 99.2% | [10]; 10 µM unless noted 114% and 92.3% | [11] 110% and 95% | [12]; 10 µM unless noted 102% and 105% | [13]; 10 µM unless noted 102% and 109% | [14]; 10 µM unless noted 103% and 116% | [15]; 10 µM unless noted 113% and 107% | [16]; 10 µM unless noted 105% and 110% | [17]; 10 µM unless noted 116% | [18]; 10 µM unless noted 127% and 109% | [19]; 10 µM unless noted 107% and 153% | [20]; 10 µM unless noted 104% and 113%
